Source: PubChem BioAssay AID2535 (National Center for Advancing Translational Sciences (NCATS), 2010)
Active and inactive are the calls of the source. The call rests on the fitted dose curve; in most records, active means well fitted curve in the direction sought with a large enough effect; inconclusive means small, poorly fitted or top-dose-only effect, or effect the other way, or another doubt; inactive means no such curve, though single readings can be large or run the other way.

Each molecule was assayed against Pyruvate kinase PKLR (Homo sapiens) (UniProt P30613) (assay: Secondary Concentration-Response Assay for Activators of Human Liver Pyruvate Kinase: for Probe SAR). Details: purified hPK-L, ATP production, Kinase-Glo luminescence; series mostly up to 58.3 µM; activity change, positive = activation: at the top concentration.
From the text: NIH Chemical Genomics Center [NCGC]
Matthew G. Vander Heiden, M.D., Ph.D. [Harvard Medical School, 77 Avenue Louis Pasteur, Boston, MA 02115]
Human pyruvate kinase liver (hPK-L) enzyme was supplied as a highly purified (>95% pure) preparation from Harvard Medical School and assayed for its ability to generate ATP from ADP using phosphoenolpyruvate (PEP) as a substrate. ATP generation was detected in a coupled reaction by luciferase-mediated luminescence, an ATP-dependent process. Pyruvate kinase substrates, PEP and ADP, were present in the assay at Km and approximately 10-fold below Km respectively. The enzyme was assayed at an intermediate level of activity to screen for both inhibitors and activators.
NCGC Assay Protocol Summary for L-isoform:
Three uL of substrate mix (at r.t.) in assay buffer (50 mM Imidazole pH7.2, 50 mM KCl, 7 mM MgCl2, 0.01% Tween 20, 0.05% BSA) was dispensed into white solid bottom 1,536 well microtiter plates so that the final concentrations of substrates in the assay were 0.1 mM ADP and 0.5 mM PEP. 23 nL of compound were delivered by a pin tool and 1 uL of enzyme mix (final concentration of 0.1 nM) in assay buffer (4 degree Celsius) was added. Plates were incubated at room temperature for 1 hour. Two uL of detection mix (Kinase-Glo, Promega; at 4 degree Celsius protected from light) was added and luminescence read by a ViewLux (Perkin Elmer) at 1 second exposure/plate. Data were normalized to the uninhibited (row 31). Additionally, a no enzyme and 5-fold enzyme control was dispensed in row 32, split equally between the two conditions.
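Further: 0% = uninhibited enzyme wells on each plate.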

Sequence of Pyruvate kinase PKLR (Homo sapiens) (P30613 whole entry, looked up): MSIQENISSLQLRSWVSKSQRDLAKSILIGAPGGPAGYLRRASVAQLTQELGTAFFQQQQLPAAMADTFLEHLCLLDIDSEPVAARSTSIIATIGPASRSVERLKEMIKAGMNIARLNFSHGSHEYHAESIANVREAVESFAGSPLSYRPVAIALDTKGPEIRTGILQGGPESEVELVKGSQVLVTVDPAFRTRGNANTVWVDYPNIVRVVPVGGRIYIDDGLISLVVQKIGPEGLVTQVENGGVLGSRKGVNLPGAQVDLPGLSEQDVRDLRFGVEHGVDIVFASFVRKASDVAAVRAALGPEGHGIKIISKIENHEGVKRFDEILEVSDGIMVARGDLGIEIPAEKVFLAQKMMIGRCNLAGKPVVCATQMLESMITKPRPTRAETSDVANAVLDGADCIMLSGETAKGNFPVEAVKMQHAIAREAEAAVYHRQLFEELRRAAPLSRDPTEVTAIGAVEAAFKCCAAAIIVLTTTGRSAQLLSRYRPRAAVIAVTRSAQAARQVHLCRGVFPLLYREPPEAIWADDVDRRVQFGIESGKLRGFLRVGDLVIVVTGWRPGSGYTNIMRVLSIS

Activity change, positive = activation, inactive:
O=C1c2ccccc2C(=O)N1c1ccc2ncccc2c1 5.86%
Cc1ccc(NS(=O)(=O)c2cc3c(cc2N(C)C)NC(=O)CC3)cc1C 8%
Cc1ccc(NS(=O)(=O)c2ccc3c(c2)n(C)c(=O)n3C)cc1C 7.5%
Cc1ccc(NS(=O)(=O)c2ccc3c(c2)oc(=O)n3C)cc1C 8.8%
COc1ccc(Nc2c(-c3ccc(C)o3)nc3ccccn23)cc1 2.05%
COc1cccc(Cn2ncc3c4sc(SC)cc4n(C)c3c2=O)c1 1.35%
O=C1c2ccccc2C(=O)N1c1cccc2cccnc12 3.16%
Cc1ccc2nc(-c3ccc(C)o3)c(Nc3ccc(F)cc3)n2c1 -1.65%
Cc1nc(-c2ccc(S(=O)(=O)Nc3ccc(C)c(C)c3)s2)cs1 4.91%
O=C1c2ccccc2C(=O)N1C1CCCCC1 2.06%
O=C1c2ccccc2C(=O)N1Cc1ccncc1 4.78%
O=C1c2ccccc2C(=O)N1c1cccc(O)c1 -8.54%
O=C1c2ccccc2C(=O)N1c1cccc(=O)[nH]1 0.586%
O=C1c2ccccc2C(=O)N1c1nccs1 6.46%
Cc1ccc(NS(=O)(=O)c2ccc3ccccc3c2)cc1C 5.46%
CC(C)Nc1cccc(S(=O)(=O)N2CCCN(S(=O)(=O)c3ccc4c(c3)OCCO4)CC2)c1 8.24%
Cc1ccc(NS(=O)(=O)c2ccc3c(c2)CC(=O)N3)cc1C 30%
O=C1CCc2cc(S(=O)(=O)Nc3ccccc3F)ccc2N1 -10.2%
Cc1ccc(NS(=O)(=O)c2ccc(-c3ccccc3)cc2)cc1C 10.8%
O=C1c2ccccc2C(=O)N1c1ccncc1 -1.3%
O=C1CCc2cc(S(=O)(=O)Nc3cccc(B(O)O)c3)ccc2N1 6.48%
O=C1CCc2cc(S(=O)(=O)Nc3ccccn3)ccc2N1 3.25%
CNc1cc2c(cc1S(=O)(=O)Nc1ccc(C)c(C)c1)CCC(=O)N2 -8.71%
Cc1ccc(Nc2c(-c3ccsc3)nc3c(C)cccn23)cc1 -4.16%
Cc1ccc(NS(=O)(=O)c2ccc3c(ccn3C)c2)cc1C 6.76%
Cc1ccccc1Nc1c(-c2ccccc2)nc2cccc(C)n12 0.826%
Cc1ccc(Nc2c(-c3ccc(C)o3)nc3ccccn23)cc1 0.661%
Cc1ccc(NS(=O)(=O)c2ccc3c(c2)NC(=O)CO3)cc1C 15.7%
O=C1CCc2cc(S(=O)(=O)Nc3cccc(Br)c3)ccc2N1 6.23%
O=C1c2ccccc2C(=O)N1c1cc(=O)c2ccccc2[nH]1 3.65%
COc1ccc(-c2nc3ccccn3c2Nc2ccccc2C)cc1 3.41%
Cc1ccccc1Nc1c(-c2ccc(Cl)s2)nc2ccccn12 1.64%
Cc1ccc(-c2nc3cccc(C)n3c2Nc2ccc(F)cc2)o1 4.76%
COc1cc(N2C(=O)c3ccccc3C2=O)c2ncccc2c1 4.29%
CCNc1cccc(S(=O)(=O)N2CCN(S(=O)(=O)c3ccc4c(c3)OCCO4)CC2)c1 21.8%
O=C1CCc2cc([S+](=O)([O-])NC3CCOCC3)ccc2N1 -3.54%
Cc1ccc2nc(-c3cccs3)c(Nc3ccccc3)n2c1 -8.18%
COc1cccc(Cn2ncc3c4sc(S(C)=O)cc4n(C)c3c2=O)c1 (stereo not given) 5.38%
Cn1c2cc(S(C)=O)sc2c2cnn(Cc3cccc(O)c3)c(=O)c21 (stereo not given) -1.92%
Cc1ccc(NS(=O)(=O)c2ccc3c(c2)CCC(=O)N3)cc1Cl 8.73%
